{"source": "PubChem BioAssay (Tox21)", "note": "Inconclusive results are not listed. Calls of active or inactive are those of the source. Calls follow the shape of the dose curve; as a rule, active = well fitted activation curve with a large enough effect in the signal ratio in the repeat runs (not every such curve was filed as active); inconclusive = weak or mixed curves; inactive = flat fitted curve, though single readings scatter; the % refers to the signal ratio.", "data": [{"assay": "qHTS assay to identify small molecule agonists of the hypoxia (HIF-1) signaling pathway (AID 1224846)", "conditions": "HRE-bla ME-180 cells, beta-lactamase ratio, 17 h; series mostly up to 76.8 µM", "excerpt": "U.S. Tox21 Program National Center for Advancing Translational Sciences [NCATS] NIH Chemical Genomics Center [NCGC] U.S. Environmental Protection Agency [EPA] National Institutes of Environmental Health Sciences [NIEHS] National Toxicology Program [NTP] U.S. Food and Drug Administration [FDA] Tox21 Assay Overview: Hypoxia-inducible factor-1 (HIF-1) is the major hypoxia-regulated transcription factor that controls cellular responses to low oxygen concentration. HIF-1 is composed of two subunits: hypoxia responsive HIF-1-alpha and constitutively expressed HIF-1-beta, which is also known as aryl hydrocarbon receptor nuclear translocator. During hypoxic conditions, HIF-1-alpha heterodimerizes with HIF-1-beta and translocates into the nucleus where the HIF-1 complex binds to the hypoxia-response element (HRE) and activates expression of target genes such as VEGF (vascular endothelial growth factor). The HIF-1 pathway is essential to normal growth and development, and is involved in the pathophysiology of cancer, inflammation, and ischemia. Using a beta-lactamase reporter-gene under control of the hypoxia response element, a cell-based assay [CellSensor(TM) HRE-bla ME-180 from Life Technologies, Carlsbad, CA] was used to measure hypoxia-induced signaling. Tox21 10K library compounds were measured for their ability to induce the reporter gene activity.\nTox21 Assay Protocol Summary: HRE-bla ME-180 cells were dispensed at 2,000 cells per well in 6 uL of assay medium containing 0.5% dialyzed FBS into black wall/clear-bottom 1536-well plates using a Multidrop Combi (Thermo Scientific, Waltham, MA) dispenser. After the assay plates were incubated at 37C and 5% CO2 for 5 hrs, 23 nL of compounds dissolved in DMSO, positive controls or DMSO only was transferred to each well of the assay plate using a Pintool station (Kalypsys, San Diego, CA). The assay plates were incubated at 37C and 5% CO2 for 17 hrs. One uL of LiveBLAzerTM B/G FRET substrate (CCF4-AM) (Life Technologies) was added to each well using a Flying Reagent Dispenser (Aurora Discovery, San Diego, CA).", "values": [{"compound": "C[C@]12CC[C@H]3[C@@H](CCC4=CC(=O)CC[C@@]43C)[C@@H]1CC[C@@H]2C(=O)O", "outcome": "inactive"}, {"compound": "ClCC(Cl)Cl", "outcome": "inactive"}, {"compound": "N#Cc1c(Cl)cccc1Cl", "outcome": "inactive"}, {"compound": "O=C1OC(CCN2CCCCC2)OC1(c1ccccc1)c1ccccc1", "note": "(stereo not given)", "outcome": "inactive"}, {"compound": "CCCSP(=O)(OCC)Oc1ccc(Br)cc1Cl", "note": "(stereo not given)", "outcome": "inactive"}, {"compound": "COC(=O)C(C)Oc1ccc(Oc2ccc(Cl)cc2Cl)cc1", "note": "(stereo not given)", "outcome": "inactive"}, {"compound": "CCCCCCI", "outcome": "inactive"}, {"compound": "OC(c1ccc(F)cc1)(c1cncnc1)c1ccccc1Cl", "note": "(stereo not given)", "outcome": "inactive"}, {"compound": "COCC(=O)N(c1c(C)cccc1C)N1CCOC1=O", "outcome": "inactive"}, {"compound": "Cc1cnc[nH]1", "outcome": "inactive"}, {"compound": "CC(C)CC#N", "outcome": "inactive"}, {"compound": "CC(C(=O)c1ccccc1)N(C)C", "note": "(stereo not given)", "outcome": "inactive"}, {"compound": "ClC(Cl)C(Cl)Cl", "outcome": "inactive"}, {"compound": "N#CCCC#N", "outcome": "inactive"}, {"compound": "Nc1c(Br)cc([N+](=O)[O-])cc1[N+](=O)[O-]", "outcome": "inactive"}, {"compound": "N#CC(O)c1ccccc1", "note": "(stereo not given)", "outcome": "inactive"}, {"compound": "O=C1CN2CCOC2(c2ccccc2Cl)c2cc(Cl)ccc2N1", "note": "(stereo not given)", "outcome": "inactive"}, {"compound": "CCOP(=S)(Oc1cnc(C(C)(C)C)nc1)OC(C)C", "note": "(stereo not given)", "outcome": "inactive"}, {"compound": "c1cc2c(c(N3CCNCC3)c1)OCCO2", "outcome": "inactive"}, {"compound": "O=NN1CCCCC1", "outcome": "inactive"}, {"compound": "CCNc1nc(NC(C)C)nc(OC)n1", "outcome": "inactive"}, {"compound": "CCOP(=O)(N=C1SCCS1)OCC", "outcome": "inactive"}, {"compound": "CC1=NNC(=O)N(/N=C/c2cccnc2)C1", "outcome": "inactive"}, {"compound": "N#CC(Cl)(Cl)Cl", "outcome": "inactive"}, {"compound": "CC1(C)CON(Cc2ccccc2Cl)C1=O", "outcome": "inactive"}, {"compound": "CC(COc1ccc(Oc2ccccc2)cc1)Oc1ccccn1", "note": "(stereo not given)", "outcome": "inactive"}, {"compound": "OCCBr", "outcome": "inactive"}, {"compound": "Cc1nnc2n1-c1sc(CCC(=O)N3CCOCC3)cc1C(c1ccccc1Cl)=NC2", "outcome": "inactive"}, {"compound": "O=CNC(N1CCN(C(NC=O)C(Cl)(Cl)Cl)CC1)C(Cl)(Cl)Cl", "note": "(stereo not given)", "outcome": "inactive"}, {"compound": "COC(=O)c1ccccc1S(=O)(=O)NC(=O)Nc1nc(C)cc(C)n1", "outcome": "inactive"}, {"compound": "Cc1ncc2n1-c1ccc(Cl)cc1C(c1ccccc1F)=NC2", "outcome": "inactive"}, {"compound": "CCCCC(=O)Cl", "outcome": "inactive"}, {"compound": "CN/C(=N\\[N+](=O)[O-])NCC1CCOC1", "note": "(stereo not given)", "outcome": "inactive"}, {"compound": "CCC1(c2ccccc2)C(=O)NC(=O)NC1=O", "outcome": "inactive"}, {"compound": "O=[N+]([O-])c1cc(Cl)c(Cl)c(Cl)c1", "outcome": "inactive"}, {"compound": "CNC(=O)Oc1c(C(C)(C)C)cc(C)cc1C(C)(C)C", "outcome": "inactive"}, {"compound": "CCCCOP(=O)(O)OCCCC", "outcome": "inactive"}, {"compound": "CCS(=O)(=O)CCSP(=O)(OC)OC", "outcome": "inactive"}, {"compound": "C[N+](C)=CCl", "outcome": "inactive"}, {"compound": "COc1cc(OC)nc(Sc2cccc(Cl)c2C(=O)O)n1", "outcome": "inactive"}]}]}
